In PubChem BioAssay (NCI) one finds growth data, which are given here for 13 compounds.

Each structure is given as a SMILES string. This is part of a sample that, as a whole, favours compounds with a hit. Of some 83,000 tested, about 20% had one in any assay.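 Cells were grown in 96-well plates and exposed to the test compound at a single concentration for 48 hours; results are reported as percent growth, with values below 10 considered active.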 Values without a mark were called inactive. Active and inactive are the calls of the source.

What all share (experiment): NCI-60 one-dose screen, 48 h (100 = growth as untreated, 0 = no growth, -100 = all killed)
Holding throughout (conditions): 10 µM unless noted

The test system of assay [1] is HCT-15 colon.
Assay [2] relates to HT29 colon.
In assay [3] the test system is SNB-75 CNS.
For assay [4], the system named is SNB-19 CNS.
Assay [5] concerns U251 CNS.
For assay [6], the system named is PC-3 prostate.
Assay [7] deals with SK-MEL-5 melanoma.
Assay [8] concerns UACC-62 melanoma.
The subject of assay [9] is SK-MEL-28 melanoma.
In assay [10] the test system is LOX IMVI melanoma.

Turning to `CC(=O)c1ccc2c(c1)CCN2`, the growth was 105% in assay [1]; 101% in assay [2]; 93.1% in assay [3]; 98.3% in [4]; 97.1% in assay [5]; 98.6% in assay [6]. Besides, the growth was 105% in assay [7], 102% in assay [8] and 109% in assay [9].

For `Cc1cc(N(CCCNc2ccnc3cc(Cl)ccc23)Cc2ccccn2)nc(N2CCOCC2)n1`, the growth in assay [1] is 87.3%; in [2], 56%; in assay [3], 69.2%; in assay [4], 93.9%; in [5], 94.8%; in assay [6] it was 74%. Moreover, the growth in assay [7] was 105%; in [8] it was 106%; in [9] it was 106%.

Take `COC(=O)c1ccc2oc(NC(=O)c3ccc(N4CCOCC4)c([N+](=O)[O-])c3)nc2c1`: the growth in assay [1] was 107%; in assay [2] it was 95.6%; in assay [3] it was 79.7%; in assay [4] it was 92.4%; in [5] it was 92.2%; in assay [6], 89.5%. Further, the figures for the growth in [7], in [8] and in assay [9] were 104%, 90.6% and 97.4%, respectively.

As for `CCCc1nc2ccccn2c1Nc1ccc(C(=O)NO)cc1`, the growth was 89.8% in assay [1]; 92.7% in assay [2]; 82.2% in assay [3]; 85% in assay [4]; 95.9% in assay [5]; 83% in assay [6]. Moreover, the growth in assay [7] was 101%; in assay [8], 82.7%; in assay [9] it was 95.7%.

As to `CCOC(=O)C(O)C(O)(c1ccccc1)c1ccccc1` (stereo not given), the growth is 98% in [1]; 99.7% in [2]; 89.7% in assay [3]; 114% in [4]; 97.3% in assay [5]; 96.8% in assay [6]. The growth in [7] was 97.6%; in assay [8] it was 98.5%; in assay [10], 102%; in assay [9], 95.8%.

Regarding `C=C1c2c(C)nn(-c3ccc(S(N)(=O)=O)cc3)c2N(C)C23CC1C1(C)c4c(C)nn(-c5ccc(S(N)(=O)=O)cc5)c4N(C)C(C)(CC12)C3` (stereo not given), the growth in [1] was 14.6%; in assay [2], 13.6%; in [3], 76%; in assay [4], 43%; in assay [5], 24.7%; in [6], 23.6%. The figures for the growth in assay [7], in [8] and in [9] were 45.5%, 37.5% and 30.7%, respectively.

Consider `Clc1ccc2c(NCCCN3CCN(c4nc(-n5ccnc5)nc5ccccc45)CC3)ccnc2c1`, for which the growth in [1] was -64.6% (active); in [2], -16.2% (active); in assay [3] it was 100%; in [4] it was 99.5%; in assay [5], 97.2%; in assay [6] it was 78.4%. The growth was -94.8% (active) in assay [7], 93.4% in [8] and -86.9% (active) in [9].

Take `Cc1cc(N(CCCNc2ccnc3cc(Cl)ccc23)Cc2ccccn2)nc(N2CCCC2)n1`: the growth was 48.3% in assay [1]; 44% in assay [2]; 75.4% in assay [3]; 91.2% in assay [4]; 74.8% in assay [5]; 50.5% in [6]. Besides, the growth in assay [7] is 65.6%; in [8] it was 95.1%; in [9], 88%.

Turning to `C[C@@H]1CC[C@@H]2[C@@H]1[C@H](OC(=O)c1ccc3ccccc3c1)[C@]1(C3CCCCC3)C[C@@H](OC(=O)CO)[C@@]2(C)O1`, the growth was 40.9% in assay [1]; 20.7% in assay [2]; 64.9% in assay [3]; 84.1% in assay [4]; 48.9% in assay [5]; 22.2% in assay [6]. The growth is 88.6% in assay [7], 73.6% in assay [8] and 70.2% in assay [9].

On to `C=C(C)[C@@H]1CC[C@]2(CN)CC[C@]3(C)[C@H](CC[C@@H]4[C@@]5(C)CCC(N)[C@@](C)(CO)[C@@H]5CC[C@]43C)[C@@H]12` (stereo not given in full), for which the growth in assay [1] was -47.6% (active); in [2] it was -60.6% (active); in [3], 75.6%; in assay [4] it was -10.5% (active); in assay [5] it was -93.8% (active); in assay [6], 6.4% (active). Besides, the figures for the growth in assay [7], in assay [8] and in assay [9] were -97.2% (active), -79.6% (active) and -94.2% (active), respectively.

With `O=C(Nc1ccccn1)[C@H](O)[C@@H](O)C(=O)N1CCOCC1`, the growth in [1] was 107%; in assay [2], 104%; in [3], 121%; in assay [4], 102%; in assay [5] it was 96.1%; in [6] it was 94%. Further, the growth is 99.3% in [7], 108% in assay [8], 104% in assay [10] and 114% in [9].

Take `C=C1c2c(C)nn(-c3ccc(O)cc3)c2N(C)C23C[C@@H]1C1(C)c4c(C)nn(-c5ccc(O)cc5)c4N(C)C(C)(C[C@H]12)C3` (stereo not given in full): the growth in assay [1] was 11.1%; in assay [2], 17.5%; in assay [3] it was 64.2%; in assay [4], 48.7%; in assay [5], 33%; in assay [6] it was 12.8%. Further, the growth in assay [7] is 11.4%; in [8], 32.7%; in assay [9], 42.6%.

`COc1cc(NC(=O)c2cc(O)c(CC=C(C)C)c(O)c2)cc2c1O[C@]1(C)CC[C@@H](O)C(C)(C)[C@H]1C2`: the growth in [1] is 34.3%; in [2] it was 5.24% (active); in assay [3], -7.48% (active); in assay [4], 44.9%; in assay [5] it was 13.4%; in assay [6] it was 21.5%. Further, the growth in [7] was -20.3% (active); in [8], -13.3% (active); in [10], 12.7%; in assay [9] it was 18.8%.
